Screens (PubChem)
This excerpt belongs to a sample that is enriched for hits.
RMI-FANCM inh = disruptors of RMI1/RMI2 association with MM2 peptide – biochemical, fluorescence polarization, human, primary screen; AID 1159607, 2016; FP signal (polarization) at 33 µM; RMI core complex (RMI1/RMI2) binding to FANCM MM2 peptide, human; RMI core complex with F-MM2 peptide; stronger effect = lower value; 70,000 compounds, 0.58% hits; in the data active = FP signal below about 40
* = called active by the depositor; ! = not active in a repeat.

Results for COc1cc2c(cc1OC)CNCC2 ?
RMI-FANCM inh: 75

What do the screens show for `CC[C@@H](C(N)=O)N1CCCC1=O`?
RMI-FANCM inh: 26*

What do the screens show for `O=C(/C=C/c1cccs1)C(=O)Nc1ccc(Br)cc1C(=O)c1ccccc1Cl`?
RMI-FANCM inh: 30*

What do the screens show for `CC[C@@H](CO)NC(=O)[C@@H]1C=C2c3cccc4c3c(cn4C)C[C@H]2N(C)C1`?
RMI-FANCM inh: 37

What do the screens show for `COc1ccc(C)cc1NC(=O)c1cccn(Cc2cccc(C(F)(F)F)c2)c1=O`?
RMI-FANCM inh: 54

Results for CC[C@@]1(O)C[C@H](O[C@H]2C[C@H](N(C)C)[C@H](O)[C@H](C)O2)c2c(cc3c(c2O)C(=O)c2c(O)ccc(O)c2C3=O)[C@H]1C(=O)OC ?
RMI-FANCM inh: 55

Results for Cc1ccc2nc(N(CCN(C)C)C(=O)Cc3ccccc3)sc2c1 ?
RMI-FANCM inh: 72

Results for O=C(Nc1ncc([N+](=O)[O-])s1)c1cccn(Cc2cccc(C(F)(F)F)c2)c1=O ?
RMI-FANCM inh: 58

Results for O=C1C=C(Br)C(=O)C=C1Br ?
RMI-FANCM inh: 48

How did Clc1ccc(-c2ccc(Cl)cc2)cc1 do in these assays?
RMI-FANCM inh: 59

How did CC[C@@]1(O)C[C@H](O)c2c(cc3c(c2O)C(=O)c2c(O)ccc(O)c2C3=O)[C@H]1C(=O)OC do in these assays?
RMI-FANCM inh: 26*

Results for Cc1ccccc1Cn1cccc(C(=O)Nc2cccc(Cl)c2Cl)c1=O ?
RMI-FANCM inh: 10*

How did ClCc1cn2ccccc2n1 do in these assays?
RMI-FANCM inh: 72

What do the screens show for `COc1cc(CCN)ccc1O`?
RMI-FANCM inh: 57

What do the screens show for `CC[C@@]1(O)C[C@H](O[C@H]2C[C@H](N(C)C)[C@H](O)[C@H](C)O2)c2c(cc3c(c2O)C(=O)c2c(O)cccc2C3=O)[C@H]1C(=O)OC`?
RMI-FANCM inh: 79

What do the screens show for `c1ccc2c(C3=NCCO3)c[nH]c2c1`?
RMI-FANCM inh: 63

How did Cc1cccc(NC(=O)c2cccn(Cc3ccc(Br)cc3)c2=O)c1C do in these assays?
RMI-FANCM inh: 50

Results for C=C(C)[C@H]1Cc2c(ccc3c2O[C@@H]2COc4cc(OC)c(OC)cc4[C@@H]2C3=O)O1 ?
RMI-FANCM inh: 56

Results for CCN(CC)C(=O)N[C@@H]1C[C@@H]2c3cccc4[nH]cc(c34)C[C@H]2N(C)C1 ?
RMI-FANCM inh: 52

Results for NCCc1cccc(O)c1 ?
RMI-FANCM inh: 19*

What do the screens show for `CC12CN([N+](=O)[O-])C3(C#N)CC1CCC23C` (stereo unspecified)?
RMI-FANCM inh: 65

How did C/C(CSc1nc2ccccc2c(=O)n1-c1ccccc1)=N/O do in these assays?
RMI-FANCM inh: 55

What do the screens show for `O=S(=O)(F)CCNc1ccc(Cl)cc1`?
RMI-FANCM inh: 60

Results for O=C1NC(=S)NC(=O)C1=Cc1ccc(N2CCOCC2)cc1 ?
RMI-FANCM inh: 60

Results for COC(=O)[C@]1(C)CC[C@]2(C)CC[C@]3(C)C4=CCc5c(cc(O)c(O)c5C)[C@]4(C)CC[C@@]3(C)C2C1 (stereo partly specified) ?
RMI-FANCM inh: 13*

What do the screens show for `CC(=O)c1cccc(NC(=O)c2cccn(Cc3ccccc3C)c2=O)c1`?
RMI-FANCM inh: 63

What do the screens show for `CC(CO)NC(=O)C1C=C2c3cccc4[nH]cc(c34)C[C@H]2N(C)C1` (stereo partly specified)?
RMI-FANCM inh: 42

Results for C[C@]12CC[C@H](O)CC1=CC[C@@H]1[C@@H]2CC[C@@]2(C)[C@H]1CC[C@]2(C)O ?
RMI-FANCM inh: 55

Results for Cc1ccc(N2CCNCC2)cc1C ?
RMI-FANCM inh: 48

How did CC12CCC3C(CC[C@H]4C[C@H](OS(=O)(=O)O)CCC34C)C1CCC2=O (stereo partly specified) do in these assays?
RMI-FANCM inh: 57

What do the screens show for `O=C(CN1C(=O)CCC1=O)C(=O)Nc1ccc(Br)cc1C(=O)c1ccccc1Cl`?
RMI-FANCM inh: 50

What do the screens show for `CC(C)(O)[C@@H]1[C@H]2OC(=O)[C@@H]1[C@]1(O)C[C@H]3O[C@]34C(=O)O[C@H]2[C@]14C`?
RMI-FANCM inh: 53

Results for COC[C@]12CN(C=O)C3[C@@H]4[C@H](OC)C1[C@]3(C1CC3(O)C(OC)C(O)C4(OC(C)=O)C1C3OC(=O)c1ccccc1)[C@@H](OC)C[C@H]2O (stereo partly specified) ?
RMI-FANCM inh: 62

What do the screens show for `CCN(CC)C(=O)N[C@@H]1C=C2c3cccc4[nH]cc(c34)C[C@H]2N(C)C1`?
RMI-FANCM inh: 47

Results for CC(C)(O)[C@@H]1[C@H]2OC(=O)[C@@H]1[C@]1(O)C[C@H]3O[C@]34C(=O)O[C@H]2[C@]14C (tested in a mixture with another compound) ?
RMI-FANCM inh: 30*
